Reference: PubChem BioAssay (EPA / NIEHS)
Where “and” joins values, the source holds several entries; their conditions need not be identical. Equal values may be shown once. Records with an inconclusive call do not appear. More than one record can exist for a structure, and the calls need not agree. Calls of active or inactive are those of the source. Rule for the calls, unless noted: active = hit-call score of the fitted dose curve at least 0.9, where 1 is the maximum; inactive = score below 0.9.

How the values were obtained:
[1] = BSK_BT_Bcell_Proliferation: Viability Assessment in the BioMAP Diversity Plus: BT Assay for B cell Proliferation (AID 2284227); details: primary human B cells with PBMC
Summary of the method: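 Using a human primary B cell–PBMC co-culture, the assay measures total protein by sulforhodamine B absorbance as a gauge of proliferation after 72 h. Analysis followed the positive fitting direction with DMSO as baseline.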

[2] = read-out: Interleukin 6 (IL6), IL6 (gene 3569); test: BSK_BT_xIL6: BioMAP Diversity Plus: BT Assay for Interleukin 6 (IL6) Biomarker Activity (AID 2284228); details: primary human B cells with PBMC
Summary of the method: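 Secreted IL-6 in the primary human B cell plus PBMC system, measured by Luminex at 24 h post-chemical, DMSO as baseline. Alamar Blue viability: 75,000 cells/well, chemical 1 h before SEB/TSST-1 (20 ng/mL each), 90 h, then 6 h dye.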

[3] = read-out: Interleukin 17A (IL17A), IL17A (gene 3605); test: BSK_BT_xIL17A: BioMAP Diversity Plus: BT Assay for Interleukin 17A (IL17A) Biomarker Activity (AID 2284229); details: primary human B cells with PBMC
Summary of the method: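 Luminex xMAP quantification of secreted IL-17A after 24 h chemical exposure of a primary human B cell/PBMC co-culture. Signal increases fitted relative to DMSO negative control.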

[4] = read-out: Tumor necrosis factor (Homo sapiens) (UniProt P01375); test: BSK_BT_xTNFa: BioMAP Diversity Plus: BT Assay for Tumor necrosis factor alpha (TNF-alpha) Biomarker Activity (AID 2284230); details: primary human B cells with PBMC
Summary of the method: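 Endpoint derived in the positive direction versus DMSO vehicle. Cells: B cells together with PBMC, exposed 24 h before TNF-alpha in the medium was read on the Luminex xMAP platform.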

[5] = read-out: Vascular cell adhesion molecule 1 (VCAM1), VCAM1 (gene 7412); test: BSK_MyoF_VCAM1: BioMAP Diversity Plus: MyoF Assay for Vascular cell adhesion molecule 1 (VCAM1) Biomarker Activity (AID 2284231); details: primary human lung fibroblasts
Summary of the method: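 ELISA readout of VCAM-1 on human lung fibroblast cultures 24 hours after dosing, analyzed for signal gain relative to DMSO. Overt cytotoxicity was checked by sulforhodamine B total-protein staining in parallel cultures.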

[6] = read-out: Collagen I, COL1A1 (gene 1277); test: BSK_MyoF_CollagenI: BioMAP Diversity Plus: MyoF Assay for Collagen I Biomarker Activity (AID 2284238); details: primary human lung fibroblasts
Summary of the method: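 Collagen I levels measured by ELISA on human lung fibroblast cultures 24 h post-dosing, with curve fitting in the positive direction relative to DMSO; SRB staining of parallel wells marked cytotoxicity.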

[7] = read-out: Collagen III, COL3A1 (gene 1281); test: BSK_MyoF_CollagenIII: BioMAP Diversity Plus: MyoF Assay for Collagen III Biomarker Activity (AID 2284239); details: primary human lung fibroblasts
Summary of the method: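 Collagen III biomarker quantified by ELISA in human lung fibroblast cultures 24 h after dosing. Activity fitted in the positive direction against DMSO as baseline.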

[8] = read-out: Interleukin 17F (IL17F), IL17F (gene 112744); test: BSK_BT_xIL17F: BioMAP Diversity Plus: BT Assay for Interleukin 17F (IL17F) Biomarker Activity (AID 2284243); details: primary human B cells with PBMC
Summary of the method: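 Human B cells co-cultured with PBMC; secreted IL-17F quantified by LumineX xMAP 24 hours after chemical dosing. Activity fitted in the positive direction against DMSO negative control as baseline.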

[9] = read-out: Actin alpha 1 (ACTA1), ACTA1 (gene 58); test: BSK_MyoF_ACTA1: BioMAP Diversity Plus: MyoF Assay for Actin alpha 1 (ACTA1) Biomarker Activity (AID 2284244); details: primary human lung fibroblasts
Summary of the method: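 Human lung fibroblast (MyoF system) cultures dosed with test chemical; alpha-SMA measured by ELISA 24 h after dosing, normalized to DMSO control. Cytotoxicity tracked in parallel cultures by SRB total-protein staining.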

[10] = read-out: Interleukin 2 (IL2), IL2 (gene 3558); test: BSK_BT_xIL2: BioMAP Diversity Plus: BT Assay for Interleukin 2 (IL2) Biomarker Activity (AID 2284245); details: primary human B cells with PBMC
Summary of the method: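 Human B cell plus PBMC co-culture, 24 h after chemical dosing; secreted IL-2 quantified by Luminex xMAP multiplex, fitted for signal gain against DMSO baseline.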

[11] = read-out: Basic fibroblast growth factor (bFGF), FGF2 (gene 2247); test: BSK_MyoF_bFGF: BioMAP Diversity Plus: MyoF Assay for Basic fibroblast growth factor (bFGF) Biomarker Activity (AID 2284246); details: primary human lung fibroblasts
Summary of the method: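 Human lung fibroblast cultures were dosed and measured 24 h later in 96-well format. bFGF biomarker levels quantified by ELISA, with activity fitted in the positive direction against DMSO.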

[12] = read-out: Collagen IV, COL4A1 (gene 1282); test: BSK_MyoF_CollagenIV: BioMAP Diversity Plus: MyoF Assay for Collagen IV Biomarker Activity (AID 2284247); details: primary human lung fibroblasts
Summary of the method: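 Primary human lung fibroblasts (MyoF system) dosed 24 h; Collagen IV measured by ELISA. Activity fitted in positive direction against DMSO; cytotoxicity tracked by SRB total-protein staining in parallel cultures.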

[13] = CCTE_Mundy_HCI_hNP1_Casp3_7: CCTE's Caspase-Glo 3/7 Assay in human neuroprogenitor cells for Apoptosis, Mundy Lab (AID 2284240)
Summary of the method: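 Luminescent caspase-3/7 readout, 26.5 h post-dose, in human neural progenitor cells from WA09 embryonic stem cells. Cells grew 40–44 h at 37 °C, 5% CO2 before chemical addition. Activity analysed as signal increase over DMSO baseline.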

[14] = CCTE_Mundy_HCI_hNP1_CellTiter: CCTE's Cell Titer-Glo 2 Assay in human neuroprogenitor cells for Viability, Mundy Lab (AID 2284241; active = hit-call score of the fitted dose curve at least 0.9, where 1 is the maximum)
Summary of the method: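 Viability read as luminescent ATP content (CellTiter-Glo, 30 min room temperature) twenty-four hours after dosing, relative to DMSO. Cells: WA09-derived hNP1 neuroprogenitors on poly-L-ornithine/laminin, plated 40 to 44 hours before chemical.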

[15] = TAMU_HCS_1.5hr_SingleDonor1434_Cytotoxicity: Cytotoxicity Assessment using High-content Screening (HCS) Fluorescent Imaging for the Texas A&M University (TAMU) 1.5-hr Human Induced Pluripotent Stem Cell (iPSC)-derived Cardiotoxicity Assay (AID 2284234; active = hit-call score of the fitted dose curve at least 0.9, where 1 is the maximum)
Summary of the method: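 Human iPSC-derived cardiomyocytes dosed at 0.2, 1, 10, 100 uM final (0.5% DMSO) for 90 min at 37 C. Hoechst 33342-stained nuclei counted by 10x high-content imaging; POD is EC10, a 10% drop in total cell count versus DMSO.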

[16] = TAMU_PeakParms_SingleDonor1434_QT: Texas A&M University (TAMU) 1.5-hr Human Induced Pluripotent Stem Cell (iPSC)-derived Cardiomyocytes Calcium (Ca+2) Flux Assay for Cardiotoxicity: QT (decay-rise ratio) (AID 2284235; active = hit-call score of the fitted dose curve at least 0.9, where 1 is the maximum)
Summary of the method: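 iPSC-derived cardiomyocytes (single donor 1434) dosed at 0.2, 1, 10, 100 uM final in 0.5% DMSO, 90 min at 37C. Ca2+ flux fluorescence decay/rise ratio; EC05 (5% increase versus DMSO) as POD, excluding beat-arrest and severe-notch data.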

[17] = CCTE_Mundy_HCI_Cortical_NOG_BPCount: CCTE's Neurite Outgrowth Assay in rat cortical cells for Branch Point Count, Mundy Lab (AID 2284237)
Summary of the method: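 Measured 50.33 h after dosing, this morphology endpoint uses rat primary cortical cultures labelled for betaIII-tubulin. Branch points are quantified by high-content imaging, with DMSO as negative control and baseline.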

Measured: AC50

Chain of Tumor necrosis factor (Homo sapiens) (P01375 whole entry, looked up): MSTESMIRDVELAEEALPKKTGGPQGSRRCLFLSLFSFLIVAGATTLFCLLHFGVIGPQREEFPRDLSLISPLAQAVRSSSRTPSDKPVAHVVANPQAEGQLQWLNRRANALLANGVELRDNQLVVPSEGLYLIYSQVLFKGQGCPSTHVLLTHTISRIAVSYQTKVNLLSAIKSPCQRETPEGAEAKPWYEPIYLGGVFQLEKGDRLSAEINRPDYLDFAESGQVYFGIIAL

O=C(O)C(F)(F)C(F)(F)C(=O)O
active: [4] 0.222 µM
inactive: [1] | [2] | [3] | [4] | [5] | [6] | [7] | [8] | [9] | [10] | [11] | [12]

OCC(F)(F)OC(F)(F)C(F)(F)OC(F)(F)C(F)(F)OC(F)(F)CO
active: [2] 38.4 µM | [5] 41.2 µM | [8] 22.8 µM and 20.7 µM | [9] 20.5 µM and 30 µM
inactive: [1] | [2] | [3] | [4] | [5] | [6] | [7] | [10] | [11] | [12]

FC(F)(F)C(F)(C(F)(F)F)C(F)(F)C(F)(F)CC1CO1 (configuration not stated)
not listed: [15] | [16] | [17]
inactive: all other assays above

CCOP(=S)(OCC)SCSc1ccc(Cl)cc1
active: [9] 3.97 µM | [12] 0.0408 µM
not listed: [13] | [14] | [15] | [16] | [17]
inactive: all other assays above

O=P(OCC(Br)CBr)(OCC(Br)CBr)OCC(Br)CBr (configuration not stated)
inactive: [6] | [7] | [9] | [11] | [12]
active: [1] 23.9 µM | [2] 17.4 µM | [3] 17.4 µM | [4] 33.6 µM | [5] 17.4 µM | [8] 27.7 µM | [10] 27.7 µM

CCCCC(CC)COP(=O)(Oc1ccccc1)Oc1ccccc1 (configuration not stated)
inactive: [16] | [17]
active: [1] 31.3 µM | [2] 20 µM | [3] 20 µM | [4] 20 µM | [5] 11.1 µM | [15] 50 µM | [6] 9.47 µM | [7] 9.45 µM | [8] 20 µM | [9] 8.64 µM | [10] 20 µM | [11] 12.3 µM | [12] 3.97 µM

CCCCC(CC)COC(=O)c1c(Br)c(Br)c(Br)c(Br)c1C(=O)OCC(CC)CCCC (configuration not stated)
not listed: [13] | [14] | [15] | [16] | [17]
inactive: all other assays above
